Measured values taken from PubChem BioAssay.

These compounds were tested on Lefty1 (assay: Lefty1 binders on small-molecule microarrays, primary screen, biochemical, small-molecule microarray, 635/667 nm fluorescence (AID 1139)). Settings: small-molecule microarray binding, fluorescence 635/667; higher = more signal.

| SMILES | composite z-score |
| --- | --- |
| CCC#CCN(Cc1ccccc1Br)[C@H](/C=C/C1CC1)[C@@H](O)Cc1ccccc1 | -0.355 |
| CCCCN1CC=CC23O[C@@H]4/C=C\CCCOC(=O)C4[C@H]2C(=O)N(CCO)[C@@H]3C1=O (some centres undefined) | -0.832 |
| C=CCNC(=O)[C@@H]1[C@H]2C(=O)O[C@H](c3ccccc3)[C@H](c3ccccc3)N2[C@H](c2ccccc2OCCO)[C@@]12C(=O)N(C(=O)OCCOC)c1ccc(C#CC3(O)CCCCCC3)cc12 | 0.988 |
| O=C(C1N=C(c2ccc(OCCCO)cc2)N(c2ccccc2)O1)N1CCCCC1 (centres undefined) | 0.168 |
| CN(C)CCCCCCNC(=O)[C@@H]1C[C@@H]2C(=O)N3CCC[C@H]3C(=O)N2[C@@H]1c1cccc(OCCO)c1 | 1.48 |
| COC(=O)[C@@]1(Cc2ccccc2)[C@H]2c3cc(C(=O)N(C)C)n(Cc4ccc(C)o4)c3C[C@H]2CN1C(=O)c1ccccc1 | -0.566 |
| O[C@@H](Cc1ccccc1)[C@@H](/C=C/C1CC1)N(CC#Cc1ccccc1)Cc1ccccc1Br | -0.512 |
| COCC(=C=CC[C@H](O)c1ccc(OCCO)cc1)CCO | 1.56 |
| NCCCCCNC(=O)[C@H]1C[C@H]2C(=O)N3CCC[C@H]3C(=O)N2[C@H]1c1cccc(OCCO)c1 | -0.285 |
| CCCC[C@@H]1C[C@H]1[C@@H](NC(=O)c1cccs1)c1ccccc1C(F)(F)F | -0.716 |
| CCOC(=O)C[C@H]1[C@H](OC(=O)Cc2ccc3c(c2)OCO3)[C@@H](NC(=O)C2CCCCC2)c2cc(OCCCO)ccc2N1C(=O)c1ccccc1 | 0.218 |
| COc1cc(C(O)C2C=CC3C(=O)N(C)C(=O)C3N2Nc2ccccc2)cc(OC)c1OC (centres undefined) | -0.714 |
| COc1ccc([Si](C)(C)[C@@H]2[C@@H](CC(=O)N3Cc4ccccc4C[C@H]3CO)O[C@]3(C(=O)N(Cc4ccc(N5C(=O)c6cccc7cccc5c67)cc4)c4ccccc43)[C@H]2C)cc1 | 1.11 |
| C=CCC(OC(C)=O)[C@@H]1[C@@H](N(Cc2ccc(-c3cccc(C(F)(F)F)c3)o2)C(=O)c2ccc(-c3ccccc3)cc2)c2cc(OCCCO)ccc2N1C(=O)Cc1ccc2ccccc2c1 (some centres undefined) | -0.175 |
| C=CCNC(=O)[C@H]1[C@@H]2C(=O)O[C@@H](c3ccccc3)[C@@H](c3ccccc3)N2[C@@H](c2ccccc2OCCO)[C@]12C(=O)N(C(=O)OCCOC)c1ccc(C#CC3(O)CCCCCC3)cc12 | 0.876 |
| COc1ccc([Si](C)(C)[C@@H]2[C@@H](CCO)O[C@]3(C(=O)N(Cc4cccc(NC(=O)[C@H](C)O)c4)c4ccccc43)[C@H]2C)cc1 | 0.486 |
| CCCCC[C@H]1OC[C@@]23C=C(Br)[C@@H](CC12)[C@@]1(CO1)C3=O (some centres undefined) | 0.505 |
| C=CCN1Cc2ccccc2[C@@H]2OC(c3ccc(OCCCO)cc3)=N[C@]2(CC=C)C1=O | 1.2 |
| Cc1ccc(NN2C(C(O)c3c(F)cccc3Cl)C=CC3C(=O)N(C4CCCCC4)C(=O)C32)cc1 (centres undefined) | -0.209 |
| CCCCC(CC)C(O)C1C=CC2C(=O)N(c3ccccc3)C(=O)C2N1Nc1ccc(C#N)cc1 (centres undefined) | 0.131 |
| NC(=O)[C@H]1[C@@H]2C(=O)O[C@@H](c3ccccc3)[C@@H](c3ccccc3)N2[C@@H](c2ccc(OCCO)cc2)[C@]12C(=O)Nc1ccc(C#CCCO)cc12 | 0.551 |
| CCC1=C2CN(Cc3ccccc3)[C@@H](C(=O)Cc3ccccc3)C2C=CCC1 (some centres undefined) | 0.352 |
| [N-]=[N+]=Nc1ccccc1C[C@]1(C(=O)NCC(O)CO)COC(c2ccc(OCCCO)cc2)=N1 (some centres undefined) | -0.729 |
| CCCC=C(CCC)[C@@H](NP(=O)(c1ccccc1)c1ccccc1)c1ccc(-c2ccccc2)cc1 | 0.38 |
| CCOC(=O)C[C@H]1[C@H](OC(=O)c2ccc(C(=O)c3ccccc3)cc2)[C@@H](NC(=O)c2ccc(-c3ccccc3)cc2)c2cc(OCCCO)ccc2N1C(=O)Cc1ccc(OC)cc1 | 0.374 |
| CO[C@H]1O[C@H](CO)[C@@H](OC(=O)CCc2ccccc2)[C@@H]2OC(=O)[C@@H](Cc3ccccc3)C/C=C/C[C@H](Cc3ccccc3)C(=O)O[C@@H]12 | 0.396 |
| CCOC(=O)C1=C[C@@H](c2ccccc2)N(S(=O)(=O)c2ccc(C)cc2)[C@H]1c1ccc(OC)cc1 | -0.0395 |
| [N-]=[N+]=Nc1ccccc1C[C@]1(C(=O)NCCN2CCOCC2)COC(c2ccc(OCCCO)cc2)=N1 | -0.494 |
| COc1ccc([Si](C)(C)[C@H]2[C@H](CC(=O)N3Cc4ccccc4C[C@H]3CO)O[C@@]3(C(=O)N(Cc4ccc(N5CCOC5=O)cc4)c4ccccc43)[C@@H]2C)cc1 | 1.22 |
